Source: PubChem BioAssay
Rows were chosen to be rich in hits. Some 6.9% of all compounds tested hit in one or more screens of this group.
Vif-A3G inh = inhibitors of Vif-APOBEC3G interaction; HeLa A3G-eYFP + Vif (tagged APOBEC3G with the HIV-1 protein that degrades it), YFP fluorescence, overnight; Potency, µM (series often up to 46.1 µM), without a hit: top-dose activity, negative = active, hits mostly inhibitors; 410,000 compounds, 0.076% hits; further: potency means the concentration at half of the fitted maximal effect; on the % scale 0 is the no-effect control and ±100 the full control effect; nearly all actives have a fitted effect of over 60% in size
Target sequence (Q9HC16 whole entry, looked up): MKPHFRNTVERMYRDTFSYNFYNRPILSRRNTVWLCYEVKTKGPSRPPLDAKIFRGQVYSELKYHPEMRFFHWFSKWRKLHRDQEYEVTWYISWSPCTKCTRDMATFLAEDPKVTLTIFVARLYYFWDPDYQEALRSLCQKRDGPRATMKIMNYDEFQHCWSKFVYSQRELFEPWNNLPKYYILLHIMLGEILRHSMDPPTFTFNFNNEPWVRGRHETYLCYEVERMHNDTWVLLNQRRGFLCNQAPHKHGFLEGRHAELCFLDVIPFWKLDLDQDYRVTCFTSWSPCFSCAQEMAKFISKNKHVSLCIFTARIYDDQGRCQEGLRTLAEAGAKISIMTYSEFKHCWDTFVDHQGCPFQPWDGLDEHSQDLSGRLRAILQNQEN
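HeLa cells stably expressing Vif and C-terminally eYFP-tagged A3G, seeded overnight at 37 deg C, then exposed to compound by pintool overnight at 37 deg C. Rise in yellow fluorescence (Ex 488/Em 500-530, Acumen) marks blocked Vif-driven A3G degradation.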
MCF10A rereplic = DNA re-replication induction in MCF 10a cells | MCF 10A DNA re-replication, Hoechst nuclear intensity, 48 h | Potency, µM (highest dose often 46.1 µM), for inactives: at the top dose activity, positive = re-replication, hits mostly activators | 350,000 compounds, 2.9% hits; further: potency means the concentration at half of the fitted maximal effect; % of control where 0% means no effect; nearly all actives have a fitted effect of over 50% in size
SW480 rerep = DNA re-replication induction in SW480 cells; 340,000 compounds, 1.8% hits; SW480 DNA re-replication, Hoechst DNA content imaging, 48 h; Potency, µM (highest dose often 46.1 µM), inactives show top-dose re-replication activation, usual class: activators; further: potency means the concentration at half of the fitted maximal effect; % of control where 0% means no effect; nearly all actives have a fitted effect of over 55% in size
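Quantitative HTS format with DMSO vehicle controls; 48 hr drug incubation at 37 C, then 40 min Hoechst staining and scanning imager measurement at 405 nm excitation.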
Giardia kill = Giardia lamblia killing | Giardia lamblia trophozoite viability | activity change, % at 7.66 µM, hits read low | 340,000 compounds, 0.15% hits | AID 540267; in the data active means activity change below about -80%; inconclusive means between about -30% and that limit;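 further: parasites exposed to compound for two days anaerobically before the ATP read; on the % scale 0 is the no-effect control and ±100 the full control effect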
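Killing of trophozoites was scored by loss of ATP luminescence after a 48 hrs anaerobic exposure to compounds at 37 deg C, using 100 cells per well.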
IL-1B inflam inh = blocks inflammasome-driven IL-1 beta release | THP-1 LPS/ATP IL-1B secretion, AlphaLISA, 16 h; active compounds read low | activity change, % at 57.5 µM | 360,000 compounds, 4.7% hits | AID 743279; in the data active means activity change below about -50%; inconclusive means mostly about -30% to -49%; further: on the % scale 0 is the no-effect control and ±100 the full control effect
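Secreted IL-1B measured by AlphaLISA bead assay after 16 h compound exposure of THP-1 cells; compounds (final up to 57.5 uM) added 1 h before LPS (250 ng/mL) and ATP (1.25 mM) stimulation; lower signal means less secretion.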
Vif-APOBEC3F blk = blocks the Vif interaction with APOBEC3F; HeLa A3F-eYFP + Vif (tagged APOBEC3F with the HIV-1 protein that degrades it), YFP fluorescence increase; Potency, µM (highest dose often 46.1 µM), without a hit: at the top dose activity, negative = active; 390,000 compounds, 0.2% hits; further: potency means the concentration at half of the fitted maximal effect; % of control where 0% means no effect; nearly all actives have a fitted effect of over 65% in size
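HeLa cells stably expressing A3F-eYFP plus Vif, plated and incubated overnight at 37 deg C, then exposed to compounds overnight at 37 deg C. Blocked degradation read as raised yellow fluorescence (Ex 488/Em 500-530).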
Numbers without * were called inactive; u = inconclusive; x = not tested or not shown; [ ] = remark or other dose. Unless noted, the call rests on the fitted dose curve; in most records, active means well fitted curve in the direction sought with a large enough effect; inconclusive means small, poorly fitted or top-dose-only effect, or another doubt; inactive means no such curve, though single readings can be large; an effect the other way counts as inactive or inconclusive.

SMILES	Vif-A3G inh	MCF10A rereplic	SW480 rerep	Giardia kill	IL-1B inflam inh	Vif-APOBEC3F blk
CCOC(=O)c1cnc(SCc2nc(N)nc(Nc3ccc(C)cc3)n2)nc1N	-16%	10µM*	u	-23	-52*	-1%
COc1ccc(OCC(=O)NCc2ccc3c(c2)CCN3C(=O)c2cccc(C)c2)cc1	-28%	x	x	x	x	-10%
Cc1ccc(C(=O)NNc2ncnc3c2cnn3C)cc1	1%	-1%	-52%	-18	6	-17%
S=C(NCCCc1cnc[nH]1)NCCCN(CCc1ccc(Cl)cc1)c1ccc(Br)cn1	-4%	x	x	5	x	x
C(=N\Nc1nc(N2CCCCC2)nc(N2CCCCC2)n1)/c1c[nH]c2ccccc12	-6%	12%	4%	-9	-60*	-9%
CCOC(=O)c1c(C(=O)OCC)c(C)n(CCc2ccc(OC)c(OC)c2)c1C	0%	4%	9.2µM*	-1	1	-14%
COc1ccc(CCNc2ncnc3nc[nH]c23)cc1	3%	x	x	-18	x	x
COc1ccc(-c2cc(=O)oc3c4c(ccc23)OCN(Cc2ccccc2)C4)cc1	2%	x	x	x	x	1%
C#CC(=O)N(c1ccc(OC)c(OC)c1)C(C(=O)NC1CCCC1)c1cccs1 (centres undefined)	-26%	u	u	2	-106*	5%
CSc1ncc2c(=O)[nH]c(-c3ccccc3)nc2n1	-11%	2%	23%	-30	-74*	7%
CCn1nc(NC(=O)c2ccncc2)c2cc3ccc(C)cc3nc21	0%	u	7%	-7	-28	-8%
COc1ccccc1NC(=S)N/N=C/c1cccc(C)c1	-20%	u	u	11	10	-9%
Cc1ccc(-c2nc3ccccc3[nH]2)cc1NC(=S)NC(=O)c1ccccc1Br	1%	25%	-5%[9.22 µM]	-18	-56*	-3%
COc1ccc(C2=Nn3c(nnc3-c3ccccc3OC)SC2)cc1OC	-58%	0.37µM*	0.37µM*	-20	1	-20%
Cc1ccc(NC(=S)N/N=C/c2ccc([N+](=O)[O-])s2)cc1	-4%	10µM*	6.5µM*	u	-73*	-14%
C#C[C@]1(O)CC[C@H]2[C@H]3[C@H](CC[C@@]21C)C1=C(CC(=O)CC1)C[C@@H]3C	x	1%	-6%	x	x	x
CCCCCCCCC(=O)N/N=C/c1cccc(Br)c1	-10%	18µM*	17%	-5	-60*	-4%
COc1cc(Nc2ccccc2Cl)c([N+](=O)[O-])nc1[N+](=O)[O-]	u	u	4.6µM*	-26	54	-12%
CC1CCN(C(=O)Cn2cc(SCC(=O)Nc3ccccc3C(F)(F)F)c3ccccc32)CC1	-5%	x	x	x	x	1%
CC(=O)Nc1cc(C(=O)N2CCc3ccccc3C2)ccc1Sc1ccc(C)cc1	0%	21µM*	2%	29	0	-5%
COc1cc(OC)nc(C(NC(=O)C2CCN(Cc3c[nH]c4ccccc34)CC2)c2ccc(Cl)cc2)n1 (centres undefined)	-12%	x	x	x	-61*	x
COc1ccc(-n2c(C)cc(-c3cn4cccc(C)c4n3)c2C)cc1	-6%	u	-181%	-5	28	3%
O=C(Nc1ccc(O)cc1)c1cccc(Oc2ccc([N+](=O)[O-])cc2)c1	-24%	25%	u	-6	-68*	-10%
CC(=O)Oc1ccc(C2=Cc3ccc(OC(C)=O)cc3OC2C)cc1 (centres undefined)	-28%	4.1µM*	u	8	9	u
COc1cccc(CSc2nc3ccccc3cc2C=O)c1	-24%	13µM*	1.3µM*	18	49	-6%
SMILES	Vif-A3G inh	MCF10A rereplic	SW480 rerep	Giardia kill	IL-1B inflam inh	Vif-APOBEC3F blk
O=C(COc1ccccc1[N+](=O)[O-])N(Cc1ccco1)c1ccccn1	0%	x	x	x	x	-2%
CN1CCN(NC(=O)c2cc(-c3cccc(Cl)c3)nc3ccccc23)CC1	0%	1%	6%	-13	u	-8%
O=C(CCn1ccc2cc(S(=O)(=O)N3CCCC3)ccc21)NCc1cccc(Br)c1	2%	x	x	x	x	7%
CC1(C)CC(=O)C2=C(C1)NC(SCC(=O)Nc1ccccc1)=C(C#N)C2c1ccco1 (centres undefined)	3%	16µM*	u	2	u	-2%
CCOC(=O)C1CCN(Cc2ccccc2C(F)(F)F)CC1	-1%	14%	-1%	-10	9	-18%
Cc1cccc(CS(=O)(=O)c2ncc(Cl)c(C(=O)Nc3nnc(C(C)C)s3)n2)c1	u	u	u	-4	-102*	10%
CC(=O)Nc1ccc(NC(=O)CCCn2nc(C)c3sc4ccccc4c3c2=O)cc1	0%	x	x	x	x	3%
COc1ccc2c(Cn3cnc4cc([N+](=O)[O-])ccc4c3=O)cc(=O)oc2c1	u	9.2µM*	5.8µM*	6	1	-2%
CCC(=O)N1N=C(c2cccs2)CC1c1ccc(C)cc1 (centres undefined)	0%	-3%	-61%	-3	-8	0%
CCC(C)Oc1cc(-c2ccnc(Nc3cccc(Cl)c3)n2)ccn1 (centres undefined)	-13%	u	u	1	-86*	0%
CC(=O)c1ccc(S(=O)(=O)NCCC(=O)NC2CCN(Cc3ccccc3)CC2)cc1	1%	11%	-14%	15	-87*	-6%
O=C(c1ccc(Oc2ccc([N+](=O)[O-])cc2Cl)cc1)N1CCCC1	1%	-8%	0%	-1	0	2%
COCCNC(=O)c1c(N)n(/N=C/c2cccs2)c2nc3ccccc3nc12	2%	u	5.8µM*	-5	-3	-15%
COC(=O)c1ccc(Cn2c(O)c(N=O)c3ccccc32)o1	0%	15%	-6%	3	u	-2%
CC1CCCC(NC(=O)NC(=O)CCl)C1C (centres undefined)	-10%	u	u	-9	-63*	4%
CC(C)OCCCNC(=O)CN1C(=O)c2ccccc2Sc2ncccc21	0%	x	x	x	x	1%
Cc1ccccc1CNC(=O)CN1CCSc2ccccc21	-1%	x	x	x	x	0%
COc1ccc(N(C(=O)CSCC(=O)Nc2cc(C)on2)C(C(=O)NC2CCCCC2)c2ccc(O)c(O)c2)cc1 (centres undefined)	1%	-2%	2%	0	1	-3%
O=C(Nc1ccccc1)Nc1ccc(F)cc1F	3%	22%	8.2µM*	-13	-12	-5%
CN(C)c1nc(=NCc2cccs2)ss1	-10%	u	u	-81*	-60*	-8%
CC(Cc1cccs1)NC(=S)Nc1ccc(Cl)cc1 (centres undefined)	0%	21µM*	5%	4	-96*	u
N#CC1=C(N)N(c2cccc(Cl)c2)C2=C(C(=O)CCC2)C1c1cc(CN2CCOCC2)cs1 (centres undefined)	-7%	x	x	x	x	-5%
COc1cc2nc(NCc3ccccc3)n3nc(-c4ccccc4)nc3c2cc1OC	5%	x	x	x	x	1%
COC(=O)C/C(O)=C(/N=Nc1cccc(C(F)(F)F)c1)C(=O)OC	-1%	5.8µM*	u	6	-9	2%
